From PubChem
Hits are enriched below; roughly 3.4% of the tested compounds scored in any of these assays.
TEAD-YAP inh – TEAD-YAP interaction inhibition | HEK-TIYL cells, TEAD-Gal4/YAP UAS-luciferase luminescence | inhibition, % at 9.12 µM | 640,000 tested, 1.4% active; in the data active = inhibition above about 32%
MITF inh – inhibitors of human MITF; inhibition, % at 2.6 µM; AlphaScreen MITF homodimerization, bead proximity signal; AID 1259374; 650,000 tested, 0.91% active; O75030; in the data active = inhibition above about 50%
Target sequence (O75030 whole entry, looked up): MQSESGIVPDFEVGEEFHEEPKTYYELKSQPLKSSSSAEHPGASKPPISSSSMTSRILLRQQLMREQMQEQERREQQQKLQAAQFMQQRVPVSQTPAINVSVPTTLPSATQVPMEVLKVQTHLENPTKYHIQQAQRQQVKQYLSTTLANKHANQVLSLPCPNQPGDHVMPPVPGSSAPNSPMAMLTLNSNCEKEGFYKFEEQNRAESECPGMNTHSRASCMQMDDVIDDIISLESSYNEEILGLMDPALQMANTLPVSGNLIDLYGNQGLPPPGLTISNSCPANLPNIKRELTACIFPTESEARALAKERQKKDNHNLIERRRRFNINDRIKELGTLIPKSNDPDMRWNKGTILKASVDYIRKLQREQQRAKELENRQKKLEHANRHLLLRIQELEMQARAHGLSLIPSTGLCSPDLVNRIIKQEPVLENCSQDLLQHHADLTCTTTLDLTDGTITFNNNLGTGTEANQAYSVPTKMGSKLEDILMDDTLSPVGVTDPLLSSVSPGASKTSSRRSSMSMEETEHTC
FBW7 activator – human FBW7 E3 ligase activation, primary screen; AlphaScreen FBW7–phospho-cyclin E peptide binding, activator screen; normalized activity (activation), % at 26.1 µM; 650,000 tested, 0.13% active; in the data active = normalized activity above about 1.9%;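 also: purified mutant Fbw7 with reduced substrate affinity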
GPR151 ag – activates the human receptor GPR151; Q8TDV0; PathHunter beta-arrestin GPR151 cells, luminescence; activation, % at 11.2 µM; 650,000 tested, 1% active; AID 1508602; in the data active = activation above about 4.9%
Large screens that a line does not name were inactive.

CCOC(=O)c1[nH]c2c(c1C)C(=O)CC(c1ccc(OC)c(OC)c1)C2 (stereo not drawn)	none
CC1CN2c3ccccc3C(C)(C)C2(/C=C/c2ccc(N(C)C)cc2)NC1=O (stereo not drawn)	TEAD-YAP inh 39
COc1ccc(C(=CCl)c2ccc(OC)cc2)cc1	TEAD-YAP inh 41.6
COc1ccc(S(=O)(=O)N2CCN(CC(=O)c3ccc(OC)c(OC)c3)CC2)cc1	none
COc1cc(SC)ccc1C(=O)Nc1nccs1	TEAD-YAP inh 46
c1ccc(CN2CCC(Nc3nc(N4CCOCC4)nc4c3ncn4-c3ccsc3)CC2)cc1	TEAD-YAP inh 44.5
COc1ccc(C(=O)NNC(=O)c2ccccn2)cc1	TEAD-YAP inh 94
Clc1ccc2nc(C3CCN(Cc4nnnn4C4CCCC4)CC3)[nH]c2c1	TEAD-YAP inh 36.6
COc1ccccc1-n1c(C)cc(/C=C2/C(=N)N3C=C(C)SC3=NC2=O)c1C	none
O=C(CSc1nnc(-c2cccc(Br)c2)o1)c1ccc([N+](=O)[O-])cc1	none
COc1ccccc1CNC(=O)c1c[nH]c2ccc(S(=O)(=O)NC3CCCCNC3=O)cc2c1=O (stereo not drawn)	none
CCC[C@@H]1NC(=O)[C@@H]2C[C@H](NCc3cccc(OCCN(C)C)c3)CN2C1=O	none
Cc1cc2c(cc1C)C(c1cccc(Cl)c1)CC(=O)N2 (stereo not drawn)	TEAD-YAP inh 37
Cc1ccccc1CN1CCN(Cc2cccc3ccccc23)CC1	MITF inh 79
COc1cccc(/C=N/NC(=O)c2cc3ccccc3cc2O)c1O	TEAD-YAP inh 53
CCOC(=O)c1c(NC(=O)CSc2nnc(CNC(=O)c3ccc(C(C)(C)C)cc3)n2C)sc2c1CCCCC2	none
Cc1ccccc1OCCCn1cc(C=C2C(=O)N(C)C(=O)N(C)C2=O)c2ccccc21	TEAD-YAP inh 34
COc1cc(C=O)ccc1OCc1nnc(-c2ccccc2)o1	none
COc1ccc(NCC(=O)n2c(C)c(C)c3ccccc32)cc1	TEAD-YAP inh 52
COc1ccc(/C=C(/C#N)c2nc(C3CC3)cs2)cc1OC	none
CCCCOc1ccc(-c2cnc(S(C)(=O)=O)nc2)cc1	TEAD-YAP inh 46
Cc1cc(O)c(C=O)c2c1C(=O)Oc1c(C)c(O)c3c(c1O2)C(O)OC3=O (stereo not drawn)	none
COc1ccccc1C(=O)NNC(=O)c1cnccn1	none
Cc1ccccc1C1NC(=S)NC2=C1C(=O)CC(C)(C)C2 (stereo not drawn)	none
COc1ccc(C2(O)CN(c3cc(OC)ccc3OC)C3=[N+]2CCCS3)cc1 (stereo not drawn)	none
COc1cc(C(=O)Nc2ccc(I)cc2)cc(OC)c1OC	TEAD-YAP inh 35
COc1cccc(CN(C)C(=O)Nc2ccc(-c3cn[nH]c3)cc2OCCN2CCOCC2)c1	none
COc1ccc(-c2nc(CSCC(=O)O)c(C)o2)cc1	TEAD-YAP inh 82
Cc1ccc(C2=CC(c3ccc(C)cc3)n3c(nc4ccccc43)N2)cc1 (stereo not drawn)	none
CCS(=O)(=O)N1CCN(Cc2ccc(OC)c(OC)c2OC)CC1	none
COc1ccc(C(CC(=O)NCCc2ccccc2)NS(=O)(=O)c2ccc(OC)cc2)cc1 (stereo not drawn)	none
COc1ccc(-n2c(=S)[nH]c3cc(C(=O)Nc4ccc(F)cc4)ccc3c2=O)c(OC)c1	TEAD-YAP inh 71
Cc1ncc([N+](=O)[O-])n1Cc1ccc(F)cc1	none
CCOc1ccc(CN2CCN(Cc3cccc(Oc4ccccc4)c3)CC2)cc1	none
COc1ccc2c(c1)nc(SCc1ccccc1)n2C	FBW7 activator 2.0
Fc1ccccc1C1C=C(c2ccc(Br)cc2)Nc2nc3ccccc3n21 (stereo not drawn)	none
CC(C)CC(c1nnnn1CC1CCCO1)N1CCN(c2ccc(F)cc2)CC1 (stereo not drawn)	none
N#Cc1cc2cc3c(cc2nc1NCCCNC(=O)Cc1ccccc1)OCO3	TEAD-YAP inh 34
CCOC(=O)CCC(=O)Nc1cc(-c2ccc(C)cc2)[nH]n1	none
COc1cc(NC(=O)/C=C/c2ccco2)ccc1NC(=O)c1ccco1	none
S=c1nc(Nc2cc(Cl)cc(Cl)c2)c2ccccc2[nH]1	none
NC(CC(=O)O)c1ccc(F)cc1 (stereo not drawn)	none
CC(NCc1ccnn1C)c1ccccc1 (stereo not drawn)	none
c1ccc2[nH]c(CNc3nc(Nc4ccc(-n5ccnc5)cc4)nc4c3ncn4-c3ccsc3)nc2c1	TEAD-YAP inh 65
c1cc(CCNc2nccn3c(-c4ccsc4)cnc23)ccn1	TEAD-YAP inh 39
COc1cc(Nc2nc(NCCCN3CCCC3=O)nc3c2ncn3-c2ccsc2)cc(OC)c1OC	none
CC(=O)N/N=C/c1ccc(OCC(=O)N2CCOCC2)cc1	none
Cc1cc(N2CCCCC2)nc2ccc(NC(=O)/C=C/c3ccc(Br)cc3)cc12	none
N#Cc1ccccc1S(=O)(=O)NCC(=O)Nc1ccc2c(c1)OCO2	TEAD-YAP inh 43.7
Cc1ccc(C2CC(C(F)(F)F)n3nc(C(=O)Nc4cc(C(F)(F)F)ccc4Cl)cc3N2)cc1 (stereo not drawn)	none
Cc1cc(C(=O)COc2ncnc3sccc23)c(C)n1Cc1cccs1	TEAD-YAP inh 33
CCS(=O)(=O)Nc1cccc(N2CCC(NCC3CCOCC3)CC2)c1	none
O=C1NC(c2ccc(-c3ccccc3)cc2)Nc2ccccc21 (stereo not drawn)	TEAD-YAP inh 40.2
O=C1C2C3C=CC(CC3)C2C(=O)N1c1ccc(Cl)c(C(F)(F)F)c1 (stereo not drawn)	none
O=S(=O)(NCC(c1ccco1)N1CCN(c2ccccc2)CC1)c1cccs1 (stereo not drawn)	none
O=C(c1ccc(S(=O)(=O)c2ccc(F)cc2)c([N+](=O)[O-])c1)N1CCCCCC1	TEAD-YAP inh 34
CC(C)n1cnc2c(NCc3nc4ccccc4[nH]3)nc(-c3cccc(N)c3)nc21	TEAD-YAP inh 84
CC1CCc2c(sc3ncnc(Oc4ccc5ccc(=O)oc5c4)c23)C1 (stereo not drawn)	none
COC(=O)c1ccc(C2CC(=O)N3C(=C2C#N)SCC3(O)c2ccc(C)cc2)cc1 (stereo not drawn)	TEAD-YAP inh 49.0
O=C(NCCc1ccccc1)C(=O)NCC1OCCCN1S(=O)(=O)c1ccccc1 (stereo not drawn)	none
O=C(NN=C1CCCC1)c1n[nH]c2c1CCCC2	TEAD-YAP inh 42
CC(CN1CCOCC1)C(=O)N1CCC2(CC1)NC(=O)c1cccnc1N2C (stereo not drawn)	none
Cc1ccc(-n2c(N)c(C(=O)Nc3ccc(F)cc3)sc2=S)cc1C	none
CCOC(=O)c1c(NC(=S)NC(=O)c2ccccc2)sc2c1CC(C)CC2 (stereo not drawn)	none
CCCCCNc1sc(Cl)c([N+](=O)[O-])c1[N+](=O)[O-]	TEAD-YAP inh 65.1
COC(=O)c1ccc(C2Oc3c(OC)cccc3C3CC(c4cccc(OC)c4)=NN32)cc1 (stereo not drawn)	TEAD-YAP inh 63
CCN(Cc1ccccc1)c1ccc(/C=N/Nc2ncnc(N)c2[N+](=O)[O-])cc1	TEAD-YAP inh 37
O=C(O)C1CCCN(c2nn3cc(-c4ccc(F)cc4)nc3s2)C1 (stereo not drawn)	TEAD-YAP inh 84.7
O=C(NCCc1ccccc1)C1(S(=O)(=O)c2ccc(Cl)cc2)CC1	FBW7 activator 2.0
CN(C)c1cccc(Nc2nc(NCCO)c3ncn(-c4ccsc4)c3n2)c1	none
c1cncc(CNc2nc(Nc3ccc(-n4ccnc4)cc3)nc3c2ncn3-c2ccsc2)c1	TEAD-YAP inh 55
CCN(CC)S(=O)(=O)c1ccc2c(c1)N(CC(=O)NC1CC1)C(=O)CO2	none
